PubChem BioAssay (EPA / NIEHS)
Results filed as inconclusive are left out. The source made the active and inactive calls. Rule for the calls, unless noted: active = hit-call score of the fitted dose curve at least 0.9, where 1 is the maximum; inactive = score below 0.9.

Legend:
[1] = CCTE_Mundy_HCI_Cortical_Synap_Neur_Matur_NeuriteCount: CCTE's Synaptogenesis and Neurite Maturation Assay in rat cortical cells for Neurite Count, Mundy Lab (AID 2284222);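 note: exposure from day 7 to day 12 in vitro with readout at day 12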
Summary of the method: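 In this multiplexed morphology readout, rat primary cortical neurons are fixed at DIV 12 following dosing at DIV 7 and stained for MAP2, synaptophysin and nuclei. High-content image analysis yields neurite count.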

[2] = CCTE_Mundy_HCI_Cortical_Synap_Neur_Matur_CellBodySpotCount: CCTE's Synaptogenesis and Neurite Maturation Assay in rat cortical cells for Cell Body Spot Count, Mundy Lab (AID 2284223)
Summary of the method: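 Rat primary cortical cultures received AraC at DIV 5 to arrest glia, were dosed with chemical at DIV 7 with media change, and were fixed at DIV 12 (288.33 h). Synaptophysin puncta on MAP2-positive cell bodies per neuron were counted by high-content imaging versus DMSO.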

[3] = CCTE_Mundy_HCI_Cortical_NOG_BPCount: CCTE's Neurite Outgrowth Assay in rat cortical cells for Branch Point Count, Mundy Lab (AID 2284237)
Summary of the method: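 Measured 50.33 h after dosing, this morphology endpoint uses rat primary cortical cultures labelled for betaIII-tubulin. Branch points are quantified by high-content imaging, with DMSO as negative control and baseline.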

[4] = CCTE_Mundy_HCI_hNP1_Casp3_7: CCTE's Caspase-Glo 3/7 Assay in human neuroprogenitor cells for Apoptosis, Mundy Lab (AID 2284240)
Summary of the method: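 Neuroepithelial-lineage stem cells from WA09 embryonic cells were treated with chemicals after 40–44 h of culture. Twenty-four hours later, caspase-3/7 activation was detected luminescently after a 30 min room-temperature reagent step, with DMSO as baseline.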

[5] = CCTE_Mundy_HCI_Cortical_Synap_Neur_Matur_NeuronCount: CCTE's Synaptogenesis and Neurite Maturation Assay in rat cortical cells for Neuron Count, Mundy Lab (AID 2284242; active = hit-call score of the fitted dose curve at least 0.9, where 1 is the maximum)
Summary of the method: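 Rat primary cortical cells, AraC added at DIV 5, dosed with media change from DIV 7 to DIV 12. Fixed, Hoechst-stained and immunolabelled for MAP2 and synaptophysin; neuron number counted by high-content imaging, loss fitted versus DMSO.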

[6] = IUF_NPC2c_oligodendrocyte_migration_120hr: Leibniz Research Institute for Environmental Medicine (IUF) 120-hour Neural Progenitor Cell Migration Assay for Oligodendrocyte Migration (NPC2c) (AID 2284297);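 note: O4-positive oligodendrocyte migration distance divided by radial glia migration distance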
Summary of the method: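 Human fetal cortex-derived neural progenitor spheres (0.3 mm) were plated on poly-D-lysine/laminin in N2 differentiation medium and exposed to 7 concentrations for 120 h, with half-medium renewal at day 3. Oligodendrocyte migration distance was normalized to radial glia migration, relative to DMSO.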

[7] = IUF_NPC2a_radial_glia_migration_120hr: Leibniz Research Institute for Environmental Medicine (IUF) 120-hour Neural Progenitor Cell Migration Assay for Radial Glia Migration (NPC2a) (AID 2284298)
Summary of the method: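 Single 0.3 mm primary human fetal-cortex (GW 16-19) NPC spheres were plated on poly-D-lysine/laminin in N2 differentiation medium and exposed from day 0 for 120 h, half-medium refreshed day 3. Migration distance came from Hoechst nuclei-density imaging, relative to DMSO.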

[8] = IUF_NPC2a_radial_glia_migration_72hr: Leibniz Research Institute for Environmental Medicine (IUF) 72-hour Neural Progenitor Cell Migration Assay for Radial Glia Migration (NPC2a) (AID 2284299)
Summary of the method: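 Human fetal neural progenitor spheres (0.3 mm) plated on poly-D-lysine/laminin in N2 differentiation medium and exposed from day 0 at 7 concentrations; radial glia migration distance from sphere edge measured at 72 h on brightfield images, mean of four directions, vs DMSO.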

[9] = IUF_NPC2b_neuronal_migration_120hr: Leibniz Research Institute for Environmental Medicine (IUF) 120-hour Neural Progenitor Cell Migration Assay for Neuron Migration (NPC2b) (AID 2284300)
Summary of the method: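 Primary human fetal cortex neural progenitor spheres (0.3 mm) plated on poly-D-lysine/laminin in N2 differentiation medium, exposed 120 h with half-medium refresh at day 3. TUBB3-stained neuron distance from sphere core, normalized to radial glia migration, versus DMSO.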

[10] = IUF_NPC3_neuronal_differentiation_120hr: Leibniz Research Institute for Environmental Medicine (IUF) 120-hour Neuronal Differentiation Assay (NPC3) (AID 2284301)
Summary of the method: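 Primary human fetal neural progenitor spheres (GW 16-19, 0.3 mm) plated on poly-D-lysine/laminin in N2 medium, exposed from day 0 for 120 h with half-medium refresh at day 3. TUBB3+ cells as percent of Hoechst nuclei in migration area; DMSO baseline.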

[11] = IUF_NPC4_neurite_length_120hr: Leibniz Research Institute for Environmental Medicine (IUF) 120-hour Neuronal Morphology Assay for Neurite Length (NPC4) (AID 2284302)
Summary of the method: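 Human fetal cortex (GW 16-19) neural progenitor spheres, 0.3 mm, were plated on poly-D-lysine/laminin in N2 differentiation medium and exposed from day 0 for 120 h, half-feeding at day 3. Mean TUBB3+ neurite length (µm) came from skeletonized images, relative to DMSO.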

[12] = IUF_NPC5_oligodendrocyte_differentiation_120hr: Leibniz Research Institute for Environmental Medicine (IUF) 120-hour Oligodendrocyte Differentiation Assay (NPC5) (AID 2284304; active = hit-call score of the fitted dose curve at least 0.9, where 1 is the maximum;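 note: primary human fetal neural progenitor spheres plated to migrate and differentiate; share of O4-positive cells among Hoechst nuclei found by CNN image analysis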)
Summary of the method: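 Primary human fetal (GW 16-19) neural progenitor spheres (0.3 mm) plated on poly-D-lysine/laminin in N2 differentiation medium, exposed from day 0 for 120 h with half-medium refresh at day 3; O4-positive cells as percent of Hoechst nuclei, CNN-identified, versus DMSO.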

[13] = TAMU_HCS_1.5hr_SingleDonor1434_Cytotoxicity: Cytotoxicity Assessment using High-content Screening (HCS) Fluorescent Imaging for the Texas A&M University (TAMU) 1.5-hr Human Induced Pluripotent Stem Cell (iPSC)-derived Cardiotoxicity Assay (AID 2284234; active = hit-call score of the fitted dose curve at least 0.9, where 1 is the maximum)
Summary of the method: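 Human iPSC-derived cardiomyocytes dosed at 0.2, 1, 10, 100 uM final (0.5% DMSO) for 90 min at 37 C. Hoechst 33342-stained nuclei counted by 10x high-content imaging; POD is EC10, a 10% drop in total cell count versus DMSO.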

[14] = TAMU_PeakParms_SingleDonor1434_QT: Texas A&M University (TAMU) 1.5-hr Human Induced Pluripotent Stem Cell (iPSC)-derived Cardiomyocytes Calcium (Ca+2) Flux Assay for Cardiotoxicity: QT (decay-rise ratio) (AID 2284235; active = hit-call score of the fitted dose curve at least 0.9, where 1 is the maximum)
Summary of the method: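 iPSC-derived cardiomyocytes (single donor 1434) dosed at 0.2, 1, 10, 100 uM final in 0.5% DMSO, 90 min at 37C. Ca2+ flux fluorescence decay/rise ratio; EC05 (5% increase versus DMSO) as POD, excluding beat-arrest and severe-notch data.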

[15] = CCTE_Mundy_HCI_hN2_NOG_NeuriteCount: CCTE's Neurite Outgrowth Assay in human hN2 cells for Neurite Count, Mundy Lab (AID 2284219; active = hit-call score of the fitted dose curve at least 0.9, where 1 is the maximum)
Summary of the method: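 In this morphology assay, hNP1-derived neurons received test chemical 2 h post-plating and were fixed two days later in warm paraformaldehyde/sucrose containing Hoechst 33342. Neurites, labelled by rabbit anti-βIII-tubulin (1:800) and Alexa Fluor-488 (1:500), were counted automatically.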

[16] = CCTE_Mundy_HCI_hN2_NOG_NeuriteLength: CCTE's Neurite Outgrowth Assay in human hN2 cells for Neurite Length, Mundy Lab (AID 2284220; active = hit-call score of the fitted dose curve at least 0.9, where 1 is the maximum)
Summary of the method: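 Using βIII-tubulin immunofluorescence and Hoechst nuclear counterstain, this component quantifies neurite length in hNP1-derived neurons.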

[17] = CCTE_Mundy_HCI_hN2_NOG_NeuronCount: CCTE's Neurite Outgrowth Assay in human hN2 cells for Neuron Count, Mundy Lab (AID 2284221; active = hit-call score of the fitted dose curve at least 0.9, where 1 is the maximum)
Summary of the method: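 Read-out is the number of betaIII-tubulin-positive neurons imaged by automated high-content analysis, with DMSO as negative control.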

[18] = CCTE_Mundy_HCI_hNP1_Pro_ResponderAvgInten: CCTE's Proliferation Assay in human neuroprogenitor cells, Mundy Lab (AID 2284224; active = hit-call score of the fitted dose curve at least 0.9, where 1 is the maximum;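 note: human neural progenitor cells hNP1 derived from WA09 embryonic stem cells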)
Summary of the method: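 Human neuroprogenitors (hNP1, WA09 lineage) receive test chemical after 40 to 44 hours of attachment. A four-hour BrdU pulse begins twenty hours later, followed by fixation and high content imaging; signal is referenced to DMSO controls.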

[19] = CCTE_Mundy_HCI_hNP1_CellTiter: CCTE's Cell Titer-Glo 2 Assay in human neuroprogenitor cells for Viability, Mundy Lab (AID 2284241; active = hit-call score of the fitted dose curve at least 0.9, where 1 is the maximum)
Summary of the method: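 Measures ATP content in human neural progenitors derived from WA09 embryonic cells. Read-out at 26.5 hours after dosing, with DMSO serving as the negative control and baseline.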

[20] = CCTE_Mundy_HCI_Cortical_NOG_NeuronCount: CCTE's Neurite Outgrowth Assay in rat cortical cells for Neuron Count, Mundy Lab (AID 2284236; active = hit-call score of the fitted dose curve at least 0.9, where 1 is the maximum;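 note: neurons counted by imaging betaIII-tubulin and Hoechst stained cortical cells; cells exposed to compound for about 48 hours before fixation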)
Summary of the method: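 Read-out: neuron number by high-content imaging of betaIII-tubulin (Alexa Fluor-488) and Hoechst-labelled rat primary cortical cells.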

Measured: AC50

OC[C@@H](O)[C@@H](O)[C@H](O)[C@H](O)CO
inactive: [1] | [2] | [3] | [4] | [5] | [6] | [7] | [8] | [9] | [10] | [11] | [12]

CCOc1ccc2c(c1)C(C)=CC(C)(C)N2
inactive: [14]
active: [13] 50 µM

O=c1[nH]cc(F)c(=O)[nH]1
inactive: [15] | [16] | [2] | [13] | [14] | [5]
active: [17] 2.34 µM | [18] 4.62 µM | [4] 23.8 µM

CC(=O)Oc1ccccc1C(=O)O
inactive: [1] | [2] | [13] | [14] | [3] | [4] | [19] | [6] | [7] | [8] | [9] | [10] | [11]

COC(=O)c1ccc(O)cc1
inactive: [13] | [14]

O=C(O)CCCCC(=O)O
inactive: [13] | [14]

CCCc1cc(=O)[nH]c(=S)[nH]1
inactive: [15] | [16] | [17] | [2] | [13] | [20] | [4] | [5]

C[Si]1(C)O[Si](C)(C)O[Si](C)(C)O[Si](C)(C)O1
inactive: [1] | [2] | [18] | [3] | [4] | [6] | [7] | [8] | [9] | [10] | [11] | [12]
